Tests used:
[1] = biological target: T1, Tyrosine-protein kinase ITK/TSK (Homo sapiens) (UniProt Q08881); details: at 10 µM
T1 sequence (whole entry): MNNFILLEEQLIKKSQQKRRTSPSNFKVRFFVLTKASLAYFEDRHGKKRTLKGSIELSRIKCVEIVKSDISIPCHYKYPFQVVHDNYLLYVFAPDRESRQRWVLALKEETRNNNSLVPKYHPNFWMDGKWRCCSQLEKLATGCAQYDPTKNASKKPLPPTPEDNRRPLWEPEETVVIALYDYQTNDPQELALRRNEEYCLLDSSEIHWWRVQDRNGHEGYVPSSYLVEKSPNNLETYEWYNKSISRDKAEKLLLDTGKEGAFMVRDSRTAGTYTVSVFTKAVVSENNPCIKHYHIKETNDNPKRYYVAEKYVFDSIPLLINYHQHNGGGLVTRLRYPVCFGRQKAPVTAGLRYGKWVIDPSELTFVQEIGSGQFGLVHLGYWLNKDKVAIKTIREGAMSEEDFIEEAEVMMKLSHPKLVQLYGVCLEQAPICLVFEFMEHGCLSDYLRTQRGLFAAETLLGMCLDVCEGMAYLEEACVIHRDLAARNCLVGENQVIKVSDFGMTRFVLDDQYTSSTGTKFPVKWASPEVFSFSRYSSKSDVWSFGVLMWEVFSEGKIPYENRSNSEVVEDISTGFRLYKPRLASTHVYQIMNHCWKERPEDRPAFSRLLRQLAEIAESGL

[2] = biological target: Tyrosine-protein kinase JAK2 (Homo sapiens) (UniProt O60674); details: at 10 µM
[3] = biological target: T2, Tyrosine-protein kinase JAK3 (Homo sapiens) (UniProt P52333); details: at 1 µM
T2 sequence (whole entry): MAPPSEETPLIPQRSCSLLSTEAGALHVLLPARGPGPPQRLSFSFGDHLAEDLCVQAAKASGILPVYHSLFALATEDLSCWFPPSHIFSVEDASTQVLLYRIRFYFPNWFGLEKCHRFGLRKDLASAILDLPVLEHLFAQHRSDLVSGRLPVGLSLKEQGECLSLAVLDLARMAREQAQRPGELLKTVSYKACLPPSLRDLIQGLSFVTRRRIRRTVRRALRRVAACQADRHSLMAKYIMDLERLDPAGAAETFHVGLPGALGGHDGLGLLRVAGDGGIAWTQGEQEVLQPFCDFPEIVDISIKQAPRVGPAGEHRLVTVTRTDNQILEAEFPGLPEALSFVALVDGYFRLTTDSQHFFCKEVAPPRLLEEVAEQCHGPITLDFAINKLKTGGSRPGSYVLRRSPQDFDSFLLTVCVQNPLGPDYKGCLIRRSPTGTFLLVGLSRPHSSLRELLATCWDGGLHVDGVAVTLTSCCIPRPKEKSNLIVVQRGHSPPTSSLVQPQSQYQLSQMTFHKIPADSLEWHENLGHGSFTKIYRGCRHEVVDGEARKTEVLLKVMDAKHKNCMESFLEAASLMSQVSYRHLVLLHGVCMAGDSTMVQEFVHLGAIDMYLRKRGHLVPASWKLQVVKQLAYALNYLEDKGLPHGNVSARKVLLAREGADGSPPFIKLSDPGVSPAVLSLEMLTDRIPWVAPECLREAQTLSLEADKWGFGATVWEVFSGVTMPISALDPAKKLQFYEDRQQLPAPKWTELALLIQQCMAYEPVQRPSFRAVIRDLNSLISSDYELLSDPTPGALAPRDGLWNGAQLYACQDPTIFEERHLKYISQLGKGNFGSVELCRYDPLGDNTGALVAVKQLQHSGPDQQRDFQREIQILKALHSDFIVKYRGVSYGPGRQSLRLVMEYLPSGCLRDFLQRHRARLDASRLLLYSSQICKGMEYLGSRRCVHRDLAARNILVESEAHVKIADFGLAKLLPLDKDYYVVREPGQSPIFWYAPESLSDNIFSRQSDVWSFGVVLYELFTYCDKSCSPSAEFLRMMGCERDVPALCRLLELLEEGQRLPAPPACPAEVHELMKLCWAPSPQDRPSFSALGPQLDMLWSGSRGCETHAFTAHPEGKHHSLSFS

[4] = biological target: T2, Tyrosine-protein kinase JAK3 (Homo sapiens); details: at 10 µM
[5] = biological target: Mitogen-activated protein kinase 9 (Homo sapiens) (UniProt P45984); details: at 1 µM
[6] = biological target: Mitogen-activated protein kinase 9 (Homo sapiens) (UniProt P45984); details: at 10 µM
[7] = biological target: Mitogen-activated protein kinase 10 (Homo sapiens) (UniProt P53779); details: at 1 µM
[8] = biological target: Mitogen-activated protein kinase 10 (Homo sapiens) (UniProt P53779); details: at 10 µM
[9] = biological target: Vascular endothelial growth factor receptor 2 (Homo sapiens) (UniProt P35968); details: at 1 µM
[10] = biological target: Vascular endothelial growth factor receptor 2 (Homo sapiens) (UniProt P35968); details: at 10 µM
[11] = biological target: LIM domain kinase 1 (Homo sapiens) (UniProt P53667); details: at 10 µM
[12] = biological target: T3, Interleukin-1 receptor-associated kinase 4 (Homo sapiens) (UniProt Q9NWZ3); details: at 10 µM
T3 sequence (whole entry): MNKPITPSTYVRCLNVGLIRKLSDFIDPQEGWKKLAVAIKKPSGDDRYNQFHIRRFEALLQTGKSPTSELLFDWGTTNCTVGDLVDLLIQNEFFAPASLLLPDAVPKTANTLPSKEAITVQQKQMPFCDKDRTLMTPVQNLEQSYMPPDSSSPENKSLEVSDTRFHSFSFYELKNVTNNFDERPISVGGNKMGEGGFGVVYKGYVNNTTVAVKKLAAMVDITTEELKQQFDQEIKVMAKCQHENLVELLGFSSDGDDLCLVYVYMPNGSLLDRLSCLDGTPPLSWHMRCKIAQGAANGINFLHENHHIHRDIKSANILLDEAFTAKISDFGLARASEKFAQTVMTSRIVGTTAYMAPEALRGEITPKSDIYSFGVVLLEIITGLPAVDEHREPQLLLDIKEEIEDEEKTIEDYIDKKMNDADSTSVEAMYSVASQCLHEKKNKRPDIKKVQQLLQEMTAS

[13] = biological target: Insulin receptor-related protein (Homo sapiens) (UniProt P14616); details: at 1 µM
[14] = biological target: Insulin receptor-related protein (Homo sapiens) (UniProt P14616); details: at 10 µM
[15] = biological target: T1, Tyrosine-protein kinase ITK/TSK (Homo sapiens); details: at 1 µM
[16] = biological target: Tyrosine-protein kinase JAK2 (Homo sapiens) (UniProt O60674); details: at 1 µM
[17] = biological target: Mitogen-activated protein kinase 8 (Homo sapiens) (UniProt P45983); details: at 1 µM
[18] = biological target: Mitogen-activated protein kinase 8 (Homo sapiens) (UniProt P45983); details: at 10 µM
[19] = biological target: T3, Interleukin-1 receptor-associated kinase 4 (Homo sapiens); details: at 1 µM
[20] = biological target: LIM domain kinase 1 (Homo sapiens) (UniProt P53667); details: at 1 µM

Vascular endothelial growth factor receptor 2 (Homo sapiens), sequence (P35968 whole entry, the tested form may be a part): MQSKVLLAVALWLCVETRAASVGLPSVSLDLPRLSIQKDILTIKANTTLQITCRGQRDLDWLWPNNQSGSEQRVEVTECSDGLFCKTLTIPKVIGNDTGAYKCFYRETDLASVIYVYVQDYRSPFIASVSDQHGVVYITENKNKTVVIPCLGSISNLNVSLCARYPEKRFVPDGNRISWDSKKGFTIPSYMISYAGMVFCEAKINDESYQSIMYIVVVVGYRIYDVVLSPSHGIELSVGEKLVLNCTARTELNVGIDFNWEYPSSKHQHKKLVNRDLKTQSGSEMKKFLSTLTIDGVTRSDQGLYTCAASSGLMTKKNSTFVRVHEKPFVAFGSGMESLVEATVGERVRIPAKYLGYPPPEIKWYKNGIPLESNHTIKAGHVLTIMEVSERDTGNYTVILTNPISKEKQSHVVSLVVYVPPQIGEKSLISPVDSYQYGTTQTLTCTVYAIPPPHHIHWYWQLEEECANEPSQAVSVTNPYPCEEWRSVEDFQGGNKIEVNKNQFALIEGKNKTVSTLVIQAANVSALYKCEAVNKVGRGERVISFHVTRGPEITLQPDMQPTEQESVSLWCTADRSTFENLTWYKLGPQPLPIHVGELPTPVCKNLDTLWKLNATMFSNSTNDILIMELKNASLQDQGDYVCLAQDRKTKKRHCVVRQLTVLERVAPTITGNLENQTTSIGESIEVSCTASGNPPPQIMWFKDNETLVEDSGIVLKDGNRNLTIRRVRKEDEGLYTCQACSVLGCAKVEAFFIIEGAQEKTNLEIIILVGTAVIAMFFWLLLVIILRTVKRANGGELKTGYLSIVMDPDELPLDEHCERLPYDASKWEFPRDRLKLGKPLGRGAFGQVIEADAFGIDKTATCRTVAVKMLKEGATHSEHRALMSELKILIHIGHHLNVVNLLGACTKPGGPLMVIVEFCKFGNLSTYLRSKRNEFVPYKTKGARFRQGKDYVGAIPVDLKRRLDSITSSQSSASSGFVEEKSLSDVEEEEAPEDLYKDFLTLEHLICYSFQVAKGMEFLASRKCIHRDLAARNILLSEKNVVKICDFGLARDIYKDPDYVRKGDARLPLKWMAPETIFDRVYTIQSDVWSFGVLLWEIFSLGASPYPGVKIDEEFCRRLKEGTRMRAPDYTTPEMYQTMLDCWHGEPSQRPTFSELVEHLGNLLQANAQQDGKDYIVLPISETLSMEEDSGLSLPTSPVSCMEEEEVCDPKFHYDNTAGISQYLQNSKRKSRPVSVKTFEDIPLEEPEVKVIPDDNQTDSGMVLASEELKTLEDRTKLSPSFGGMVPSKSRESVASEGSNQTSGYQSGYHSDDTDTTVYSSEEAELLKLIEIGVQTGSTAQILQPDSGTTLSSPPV
Tyrosine-protein kinase JAK2 (Homo sapiens), sequence (O60674 whole entry): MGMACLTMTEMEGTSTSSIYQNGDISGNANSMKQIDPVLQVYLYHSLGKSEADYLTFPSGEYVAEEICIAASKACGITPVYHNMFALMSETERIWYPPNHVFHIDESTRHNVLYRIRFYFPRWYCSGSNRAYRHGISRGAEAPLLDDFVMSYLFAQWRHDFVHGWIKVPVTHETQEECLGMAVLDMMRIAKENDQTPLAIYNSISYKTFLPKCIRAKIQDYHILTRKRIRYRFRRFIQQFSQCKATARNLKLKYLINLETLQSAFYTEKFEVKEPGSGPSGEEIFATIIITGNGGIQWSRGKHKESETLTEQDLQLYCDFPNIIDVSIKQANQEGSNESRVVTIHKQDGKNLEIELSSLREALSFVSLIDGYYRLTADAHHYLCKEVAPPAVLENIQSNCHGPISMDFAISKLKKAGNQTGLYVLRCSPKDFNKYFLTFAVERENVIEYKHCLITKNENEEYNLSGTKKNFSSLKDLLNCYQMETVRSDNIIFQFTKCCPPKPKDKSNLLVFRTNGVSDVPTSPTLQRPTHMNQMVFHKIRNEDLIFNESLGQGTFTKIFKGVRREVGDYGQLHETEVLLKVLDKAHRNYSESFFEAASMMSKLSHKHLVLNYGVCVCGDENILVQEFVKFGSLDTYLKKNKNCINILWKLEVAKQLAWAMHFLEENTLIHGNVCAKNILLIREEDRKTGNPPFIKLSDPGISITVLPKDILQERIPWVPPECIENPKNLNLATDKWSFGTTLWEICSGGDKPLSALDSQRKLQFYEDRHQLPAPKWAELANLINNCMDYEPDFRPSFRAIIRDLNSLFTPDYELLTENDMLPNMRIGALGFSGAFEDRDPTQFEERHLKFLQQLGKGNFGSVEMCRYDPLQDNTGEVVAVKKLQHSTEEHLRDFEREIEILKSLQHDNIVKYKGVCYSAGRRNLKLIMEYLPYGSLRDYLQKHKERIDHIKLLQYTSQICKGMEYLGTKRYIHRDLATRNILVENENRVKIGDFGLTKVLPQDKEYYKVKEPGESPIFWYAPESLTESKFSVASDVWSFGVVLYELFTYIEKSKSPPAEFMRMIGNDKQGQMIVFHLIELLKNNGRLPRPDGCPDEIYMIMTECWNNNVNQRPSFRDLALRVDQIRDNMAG
LIM domain kinase 1 (Homo sapiens), sequence (P53667 whole entry, looked up, the tested form may be a part): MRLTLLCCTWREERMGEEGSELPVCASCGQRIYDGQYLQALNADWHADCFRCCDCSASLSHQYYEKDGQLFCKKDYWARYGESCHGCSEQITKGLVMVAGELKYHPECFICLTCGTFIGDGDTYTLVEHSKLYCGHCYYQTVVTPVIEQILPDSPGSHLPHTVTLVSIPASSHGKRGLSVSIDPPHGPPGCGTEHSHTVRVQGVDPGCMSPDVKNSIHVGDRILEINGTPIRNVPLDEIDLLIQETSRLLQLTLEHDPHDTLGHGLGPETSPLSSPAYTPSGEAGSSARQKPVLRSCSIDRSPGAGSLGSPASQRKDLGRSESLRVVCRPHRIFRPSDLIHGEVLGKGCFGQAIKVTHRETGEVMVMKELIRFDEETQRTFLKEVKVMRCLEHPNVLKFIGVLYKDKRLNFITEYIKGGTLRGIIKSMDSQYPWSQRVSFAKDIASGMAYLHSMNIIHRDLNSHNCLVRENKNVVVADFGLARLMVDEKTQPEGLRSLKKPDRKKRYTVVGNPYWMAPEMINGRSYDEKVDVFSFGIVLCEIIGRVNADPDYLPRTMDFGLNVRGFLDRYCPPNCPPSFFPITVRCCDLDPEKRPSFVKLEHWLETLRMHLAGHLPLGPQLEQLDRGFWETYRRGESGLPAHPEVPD
Insulin receptor-related protein (Homo sapiens), sequence (P14616 27-742 limits assumed): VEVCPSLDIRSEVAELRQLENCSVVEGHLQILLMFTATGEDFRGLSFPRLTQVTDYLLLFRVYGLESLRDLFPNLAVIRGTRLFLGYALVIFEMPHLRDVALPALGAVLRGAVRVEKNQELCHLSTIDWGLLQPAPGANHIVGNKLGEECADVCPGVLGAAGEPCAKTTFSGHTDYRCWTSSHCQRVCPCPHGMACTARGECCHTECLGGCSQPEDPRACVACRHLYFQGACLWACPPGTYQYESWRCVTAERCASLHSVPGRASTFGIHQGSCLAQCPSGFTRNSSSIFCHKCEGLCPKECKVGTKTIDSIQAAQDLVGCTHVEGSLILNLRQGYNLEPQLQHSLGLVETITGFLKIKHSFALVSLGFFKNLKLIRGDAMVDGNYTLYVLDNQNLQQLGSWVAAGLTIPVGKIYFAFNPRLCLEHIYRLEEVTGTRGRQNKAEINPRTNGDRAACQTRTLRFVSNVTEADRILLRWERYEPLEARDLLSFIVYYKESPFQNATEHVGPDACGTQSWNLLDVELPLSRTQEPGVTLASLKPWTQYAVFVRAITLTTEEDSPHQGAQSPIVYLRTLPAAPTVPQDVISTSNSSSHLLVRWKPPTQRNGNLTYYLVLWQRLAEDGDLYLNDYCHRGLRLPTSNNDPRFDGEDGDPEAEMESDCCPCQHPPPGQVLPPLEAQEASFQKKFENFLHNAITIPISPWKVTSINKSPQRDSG
Insulin receptor-related protein (Homo sapiens), sequence (P14616 747-1297 limits assumed): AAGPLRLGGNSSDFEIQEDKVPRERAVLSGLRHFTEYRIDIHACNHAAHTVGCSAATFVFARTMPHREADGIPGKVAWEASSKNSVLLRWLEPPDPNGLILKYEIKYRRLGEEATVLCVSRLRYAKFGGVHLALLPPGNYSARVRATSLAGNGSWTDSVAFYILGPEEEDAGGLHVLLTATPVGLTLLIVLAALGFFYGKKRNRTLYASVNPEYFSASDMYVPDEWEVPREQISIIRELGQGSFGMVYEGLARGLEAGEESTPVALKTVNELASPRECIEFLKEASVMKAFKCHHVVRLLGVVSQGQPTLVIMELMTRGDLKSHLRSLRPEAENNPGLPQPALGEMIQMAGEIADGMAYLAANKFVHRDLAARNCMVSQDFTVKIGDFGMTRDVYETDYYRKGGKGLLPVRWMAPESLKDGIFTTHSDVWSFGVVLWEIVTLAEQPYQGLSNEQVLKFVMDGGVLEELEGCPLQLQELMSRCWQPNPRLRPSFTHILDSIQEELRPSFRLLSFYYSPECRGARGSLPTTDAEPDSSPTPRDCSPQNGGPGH
Mitogen-activated protein kinase 9 (Homo sapiens), sequence (P45984 whole entry, looked up): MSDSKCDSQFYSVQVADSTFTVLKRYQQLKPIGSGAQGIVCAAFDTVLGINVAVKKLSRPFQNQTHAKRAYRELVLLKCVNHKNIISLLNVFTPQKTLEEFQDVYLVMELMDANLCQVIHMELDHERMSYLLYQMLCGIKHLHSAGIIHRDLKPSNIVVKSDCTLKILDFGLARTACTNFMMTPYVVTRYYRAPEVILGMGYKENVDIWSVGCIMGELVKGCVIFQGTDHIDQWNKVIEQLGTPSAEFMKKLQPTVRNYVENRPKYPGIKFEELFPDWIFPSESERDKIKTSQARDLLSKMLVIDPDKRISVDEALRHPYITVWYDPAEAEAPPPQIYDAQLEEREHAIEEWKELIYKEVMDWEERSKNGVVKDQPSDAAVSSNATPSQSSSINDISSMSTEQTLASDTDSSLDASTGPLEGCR

Structure (SMILES) | residual activity [1] [%] | residual activity [2] [%] | residual activity [3] [%] | residual activity [4] [%] | residual activity [5] [%] | residual activity [6] [%] | residual activity [7] [%] | residual activity [8] [%] | residual activity [9] [%] | residual activity [10] [%] | residual activity [11] [%] | residual activity [12] [%] | residual activity [13] [%] | residual activity [14] [%] | residual activity [15] [%] | residual activity [16] [%] | residual activity [17] [%] | residual activity [18] [%] | residual activity [19] [%] | residual activity [20] [%]
COc1ccc2c(c1)/C(=C/c1cnc[nH]1)C(=O)N2 | 42 | 29 | 48 | 10 | 82 | 47 | 80 | 27 | 47 | 3 | 48 |  |  |  |  |  |  |  |  | 
COc1ccc2c(c[n+](C)c3c4cc5c(cc4ccc23)OCO5)c1OC | 91 | 121 | 91 | 67 |  |  | 81 | 63 |  | 90 | 87 | 83 | 130 | 76 | 99 | 80 | 100 | 64 |  | 
CC(C)[C@H](CO)Nc1nc(Nc2cccc(Cl)c2)c2ncn(C(C)C)c2n1 | 11 | 73 |  |  | 90 | 97 |  |  |  | 58 | 90 | 9 | 83 | 3 | 68 |  |  |  | 45 | 98
N/C(=N\[N+](=O)[O-])N/N=C\c1ccc(-c2cccc([N+](=O)[O-])c2)o1 |  | 85 |  |  | 100 | 98 | 95 | 79 | 92 | 84 |  | 85 |  |  |  | 86 |  |  | 100 | 
O=C1NC(=O)c2c1c1c3ccccc3n3c1c1c2c2ccccc2n1C1CCC3O1 | 70 | 82 | 8 | 9 |  |  | 63 | 56 | 38 | 18 |  | 18 | 74 | 63 | 88 | 86 |  |  | 38 | 
